Experiments:
Assay in all cases: DAPPL (digital affinity profiling via proximity ligation, sequencing); 10 mM Tris-HCl pH 7.5, 50 mM NaCl, 1 mM DTT, 4% glycerol, room temperature, 30 min; GST-TFs on glutathione beads, 16-mer random dsDNA library, 0.1% formaldehyde crosslink after washing; high values mean tight binding
Conditions in all cases: protein: recombinant; tags: N-terminal GST; dsDNA, one strand shown
ETV2 = target: T1, ETV2 (Homo sapiens, UniProt O00321 1-342)
T1 sequence: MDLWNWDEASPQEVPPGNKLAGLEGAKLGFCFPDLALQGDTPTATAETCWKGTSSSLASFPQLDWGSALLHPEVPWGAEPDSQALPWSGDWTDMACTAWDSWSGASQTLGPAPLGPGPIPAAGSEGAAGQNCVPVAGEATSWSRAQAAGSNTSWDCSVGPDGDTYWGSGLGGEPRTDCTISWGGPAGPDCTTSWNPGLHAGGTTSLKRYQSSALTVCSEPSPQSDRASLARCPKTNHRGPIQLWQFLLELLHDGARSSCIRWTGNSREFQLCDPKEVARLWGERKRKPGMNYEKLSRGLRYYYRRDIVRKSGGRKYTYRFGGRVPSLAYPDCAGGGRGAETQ
Summary of the method: (§1)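 Pools were built from human transcription factors expressed in yeast as GST fusions, captured on glutathione beads and DNA-barcoded, along with a tag-only sample. Incubation with 200 nmole of a 16-mer random double-stranded DNA library lasted 30 min at room temperature in Tris/NaCl/DTT/glycerol buffer, and was followed by washing, 0.1% formaldehyde crosslinking, proximity ligation, PCR amplification and Illumina NextSeq500 sequencing. Binding signal is the quotient of each hexamer's read frequency for a factor and its frequency for the tag-only sample.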

FLI1 = target: T2, FLI1 (Homo sapiens, UniProt Q01543 1-452)
T2 sequence: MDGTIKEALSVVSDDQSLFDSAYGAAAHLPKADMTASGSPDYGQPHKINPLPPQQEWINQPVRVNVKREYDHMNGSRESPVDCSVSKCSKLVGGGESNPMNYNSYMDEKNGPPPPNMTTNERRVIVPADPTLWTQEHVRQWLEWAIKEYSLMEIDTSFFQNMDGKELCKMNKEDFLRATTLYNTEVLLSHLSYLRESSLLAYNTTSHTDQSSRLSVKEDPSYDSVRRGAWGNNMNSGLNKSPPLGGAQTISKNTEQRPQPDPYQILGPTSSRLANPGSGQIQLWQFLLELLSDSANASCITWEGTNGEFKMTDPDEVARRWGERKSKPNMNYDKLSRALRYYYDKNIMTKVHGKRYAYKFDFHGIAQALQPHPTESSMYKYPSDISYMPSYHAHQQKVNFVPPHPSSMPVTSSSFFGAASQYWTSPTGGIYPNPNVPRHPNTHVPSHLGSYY
Summary of the method: as §1

ERG = target: T3, ERG (Homo sapiens, UniProt P11308 1-479)
T3 sequence: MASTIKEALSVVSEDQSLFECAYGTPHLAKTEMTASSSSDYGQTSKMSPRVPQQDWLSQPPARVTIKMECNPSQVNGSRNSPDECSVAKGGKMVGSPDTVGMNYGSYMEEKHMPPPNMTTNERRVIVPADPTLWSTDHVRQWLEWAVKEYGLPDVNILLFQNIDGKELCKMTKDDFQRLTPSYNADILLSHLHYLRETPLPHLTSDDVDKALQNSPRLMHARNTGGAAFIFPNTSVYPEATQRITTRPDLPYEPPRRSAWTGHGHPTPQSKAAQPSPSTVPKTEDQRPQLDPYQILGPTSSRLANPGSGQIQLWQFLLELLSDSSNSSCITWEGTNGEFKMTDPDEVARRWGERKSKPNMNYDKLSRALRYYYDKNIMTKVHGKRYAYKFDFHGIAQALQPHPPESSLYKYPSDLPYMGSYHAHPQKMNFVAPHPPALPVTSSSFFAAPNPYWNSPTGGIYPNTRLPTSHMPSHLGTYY
Summary of the method: as §1

ELF1 = ELF1 (Homo sapiens, UniProt P32519 1-619)
Summary of the method: as §1

ETV5 = ETV5 (Homo sapiens, UniProt P41161 1-510)
Summary of the method: as §1

ELF4 = ELF4 (Homo sapiens, UniProt Q99607 1-663)
Summary of the method: as §1

ERF = target: T4, ERF (Homo sapiens, UniProt P50548 1-548)
T4 sequence: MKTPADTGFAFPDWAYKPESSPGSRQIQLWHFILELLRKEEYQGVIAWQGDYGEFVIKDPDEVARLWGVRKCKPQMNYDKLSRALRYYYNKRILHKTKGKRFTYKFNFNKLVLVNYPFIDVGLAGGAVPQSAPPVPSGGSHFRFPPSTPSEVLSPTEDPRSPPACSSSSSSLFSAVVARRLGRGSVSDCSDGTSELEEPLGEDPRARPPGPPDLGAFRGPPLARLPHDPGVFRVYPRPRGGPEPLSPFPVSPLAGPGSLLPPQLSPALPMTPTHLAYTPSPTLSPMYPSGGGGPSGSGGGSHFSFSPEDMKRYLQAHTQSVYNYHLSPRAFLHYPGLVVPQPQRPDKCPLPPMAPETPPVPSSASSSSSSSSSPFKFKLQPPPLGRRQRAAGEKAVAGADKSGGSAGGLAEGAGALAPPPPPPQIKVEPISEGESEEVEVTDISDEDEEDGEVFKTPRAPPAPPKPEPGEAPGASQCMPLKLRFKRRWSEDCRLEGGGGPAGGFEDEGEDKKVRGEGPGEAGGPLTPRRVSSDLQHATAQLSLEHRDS
Summary of the method: as §1

ETV3L = target: T5, ETV3L (Homo sapiens, UniProt Q6ZN32 1-361)
T5 sequence: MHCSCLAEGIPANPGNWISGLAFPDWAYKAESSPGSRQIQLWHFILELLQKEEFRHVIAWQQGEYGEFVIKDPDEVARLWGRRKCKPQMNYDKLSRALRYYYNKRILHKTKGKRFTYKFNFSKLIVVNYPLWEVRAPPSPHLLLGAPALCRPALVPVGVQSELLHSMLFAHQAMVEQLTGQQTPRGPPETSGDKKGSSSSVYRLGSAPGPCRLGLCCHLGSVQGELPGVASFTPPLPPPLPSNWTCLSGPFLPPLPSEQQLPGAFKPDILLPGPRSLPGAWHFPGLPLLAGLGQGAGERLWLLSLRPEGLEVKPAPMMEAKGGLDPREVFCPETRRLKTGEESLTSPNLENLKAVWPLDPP
Summary of the method: as §1

ETV7 = target: T6, ETV7 (Homo sapiens, UniProt Q9Y603 1-341)
T6 sequence: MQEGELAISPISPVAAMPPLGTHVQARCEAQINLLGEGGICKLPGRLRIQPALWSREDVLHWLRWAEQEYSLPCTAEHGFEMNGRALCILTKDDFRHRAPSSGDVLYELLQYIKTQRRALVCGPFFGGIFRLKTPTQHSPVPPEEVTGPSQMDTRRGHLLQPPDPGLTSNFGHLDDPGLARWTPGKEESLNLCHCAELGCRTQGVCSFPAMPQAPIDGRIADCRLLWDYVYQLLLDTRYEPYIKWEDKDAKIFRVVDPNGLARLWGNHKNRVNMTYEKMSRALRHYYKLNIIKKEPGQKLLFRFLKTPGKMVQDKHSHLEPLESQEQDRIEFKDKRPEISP
Summary of the method: as §1

Chain of ETV5 (P41161 whole entry): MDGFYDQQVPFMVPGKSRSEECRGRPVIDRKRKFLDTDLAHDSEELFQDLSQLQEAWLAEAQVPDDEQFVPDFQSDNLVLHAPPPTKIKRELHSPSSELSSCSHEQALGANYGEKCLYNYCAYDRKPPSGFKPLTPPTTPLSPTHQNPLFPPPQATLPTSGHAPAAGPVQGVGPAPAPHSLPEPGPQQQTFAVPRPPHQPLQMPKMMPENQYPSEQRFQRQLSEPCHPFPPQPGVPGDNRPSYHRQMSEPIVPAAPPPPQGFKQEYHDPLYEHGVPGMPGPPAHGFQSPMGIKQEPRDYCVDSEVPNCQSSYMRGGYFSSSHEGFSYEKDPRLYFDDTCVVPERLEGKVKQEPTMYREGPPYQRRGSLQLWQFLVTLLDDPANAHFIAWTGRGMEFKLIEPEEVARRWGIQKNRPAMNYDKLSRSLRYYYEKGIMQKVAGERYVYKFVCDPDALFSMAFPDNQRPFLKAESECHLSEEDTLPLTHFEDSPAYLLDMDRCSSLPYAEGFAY
Chain of ELF1 (P32519 whole entry): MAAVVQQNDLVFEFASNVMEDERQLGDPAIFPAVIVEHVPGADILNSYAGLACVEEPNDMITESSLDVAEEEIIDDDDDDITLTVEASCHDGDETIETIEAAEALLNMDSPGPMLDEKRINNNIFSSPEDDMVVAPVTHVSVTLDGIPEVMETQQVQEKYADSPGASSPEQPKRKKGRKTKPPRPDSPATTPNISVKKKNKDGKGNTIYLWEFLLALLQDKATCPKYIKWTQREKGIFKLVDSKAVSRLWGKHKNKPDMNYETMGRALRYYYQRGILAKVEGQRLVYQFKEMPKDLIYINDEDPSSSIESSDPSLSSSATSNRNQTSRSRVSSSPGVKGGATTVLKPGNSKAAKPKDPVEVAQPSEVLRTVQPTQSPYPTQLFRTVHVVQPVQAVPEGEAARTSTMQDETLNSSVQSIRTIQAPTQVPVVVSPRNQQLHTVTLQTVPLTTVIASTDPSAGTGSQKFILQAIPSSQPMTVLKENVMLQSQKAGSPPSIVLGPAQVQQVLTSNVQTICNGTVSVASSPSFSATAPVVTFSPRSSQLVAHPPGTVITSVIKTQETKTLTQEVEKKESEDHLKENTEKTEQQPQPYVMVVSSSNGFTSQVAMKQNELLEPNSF
Chain of ELF4 (Q99607 whole entry): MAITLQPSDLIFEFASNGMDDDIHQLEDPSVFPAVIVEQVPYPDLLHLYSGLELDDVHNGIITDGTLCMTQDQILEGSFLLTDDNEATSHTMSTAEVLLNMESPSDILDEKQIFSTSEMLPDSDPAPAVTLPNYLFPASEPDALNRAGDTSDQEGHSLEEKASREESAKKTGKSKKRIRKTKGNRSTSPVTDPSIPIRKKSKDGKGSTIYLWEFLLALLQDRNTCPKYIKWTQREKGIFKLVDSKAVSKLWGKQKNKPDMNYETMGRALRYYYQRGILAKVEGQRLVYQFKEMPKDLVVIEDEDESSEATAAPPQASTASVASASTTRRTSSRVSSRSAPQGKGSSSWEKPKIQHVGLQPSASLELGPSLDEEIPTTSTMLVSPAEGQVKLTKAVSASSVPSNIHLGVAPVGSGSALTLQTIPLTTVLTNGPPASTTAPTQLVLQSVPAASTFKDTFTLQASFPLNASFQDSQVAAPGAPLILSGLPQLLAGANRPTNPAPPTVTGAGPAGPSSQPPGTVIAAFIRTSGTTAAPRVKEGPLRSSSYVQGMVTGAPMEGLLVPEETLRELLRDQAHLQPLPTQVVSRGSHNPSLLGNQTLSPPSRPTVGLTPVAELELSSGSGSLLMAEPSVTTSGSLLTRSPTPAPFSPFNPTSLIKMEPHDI

Sequence: AAAGCG
- binding signal (ETV2): 1.06 fold enrichment (6-mer frequency, TF over GST control)

Sequence: GGTTTT
- binding signal (ETV2): 1.2 fold enrichment (6-mer frequency, TF over GST control)

Sequence: GGTCCT
- binding signal (FLI1): 1.02 fold enrichment (6-mer frequency, TF over GST control)
- binding signal (ERG): 1.01 fold enrichment (6-mer frequency, TF over GST control)
- binding signal (ELF1): 1.06 fold enrichment (6-mer frequency, TF over GST control)
- binding signal (ETV5): 1 fold enrichment (6-mer frequency, TF over GST control)
- binding signal (ELF4): 1.02 fold enrichment (6-mer frequency, TF over GST control)
- binding signal (ETV2): 1.13 fold enrichment (6-mer frequency, TF over GST control)
- binding signal (ERF): 1.16 fold enrichment (6-mer frequency, TF over GST control)
- binding signal (ETV3L): 1.03 fold enrichment (6-mer frequency, TF over GST control)
- binding signal (ETV7): 1.09 fold enrichment (6-mer frequency, TF over GST control)
